The list is not random: actives were taken first. Their share in the collection is about 19%.
HT1080 IDH1KD tx: HT-1080 IDH1 knockdown cell toxicity (counter line); HT-1080 IDH1 knockdown viability, ATP luminescence, 48 h; Potency, µM (doses to about 46.1 µM), inactives show at the highest dose activity, negative = toxicity, actives largely listed as cytotoxic; hit rate 2% among 360,000; AID 686971;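 also: potency is read from the fitted curve at half-maximal effect; 0% = DMSO wells and -100% = cell-free medium wells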
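After a 2 h attachment period, IDH1KD HT-1080 cells took pin-transferred compound for 48 h at 37 °C; ATP-based luminescence after 10 min room-temperature reagent incubation reported viability.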
TDP1 cell noCPT: qHTS for Inhibitors of human tyrosyl-DNA phosphodiesterase 1 (TDP1): qHTS in cells in absence of CPT. Potency, µM (doses to about 46.2 µM), inactives show at the highest dose activity change, negative = growth inhibition, hits mostly inhibitors. DT40 Tdp1-/- hTDP1 cells, no CPT, ATP luminescence, 48 h. hit rate 15% among 420,000; also: potency is read from the fitted curve at half-maximal effect; nearly all actives have a fitted effect of over 55% in size
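Stably hTDP1-transfected Tdp1-null chicken DT40 cells were treated with library compounds minus camptothecin and grown for at least 48 hr at 37 °C, after which cellular ATP was quantified by luminescence.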
DT40 TDP1 CPT: DT40-hTDP1 cell growth loss with CPT. chicken DT40 Tdp1-/-;hTDP1 cells + 20 nM CPT, ATP luminescence, 48 h. Potency, µM (series often up to 46.2 µM), for inactives: at the top dose activity change, negative = growth inhibition, actives largely listed as inhibitors. hit rate 12% among 420,000. AID 686979; also: potency is read from the fitted curve at half-maximal effect; nearly all actives have a fitted effect of over 55% in size
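Chicken DT40 Tdp1-/- cells stably complemented with human TDP1 were seeded at 400 cells/well in medium containing 20 nM camptothecin, exposed to pin-transferred compounds, and grown at 37 °C for at least 48 hr. Viability was read as ATP luminescence.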
IL-1B inflam inh: inhibitors of inflammasome signaling (IL-1 beta secretion) | THP-1 LPS/ATP IL-1B secretion, AlphaLISA, 16 h; stronger effect = lower value | hit rate 4.7% among 360,000 | activity change, % at 57.5 µM; in the data active = activity change below about -50%; inconclusive = mostly about -30% to -49%
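THP-1 cells pretreated 1 hr with compounds (up to 57.5 uM final), then stimulated with LPS (250 ng/mL final) plus ATP (1.25 mM final); secreted IL-1B measured by AlphaLISA after 16 hr, decreased signal indicating inhibition.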
HT1080NT lethal: kills 2HG-producing HT-1080-NT fibrosarcoma cells; hit rate 1.6% among 360,000; HT-1080-NT fibrosarcoma viability, CellTiter-Glo ATP luminescence, 48 h; AID 686970; Potency, µM (highest dose often 46.1 µM), without a hit: top-dose activity, negative = less viability, usual class: cytotoxic;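 also: NT is the 2HG producing partner of a matched IDH1 knockdown line; potency is read from the fitted curve at half-maximal effect; 0% = DMSO-treated cells and -100% = media-only wells without cells; nearly all actives have a fitted effect of over 55% in size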
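Luminescent CellTiter-Glo readout after 48 hours of compound exposure at 37 degrees C defined viability of HT-1080-NT cells. Activity was normalized to DMSO wells and cell-free media wells; concentration-response curves were fitted and assigned curve classes.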
* = called active by the depositor; ? = inconclusive; . = no result given; [ ] = remark or other dose. Unless noted, calls follow the shape of the dose curve; as a rule, active = well fitted curve in the direction sought with a large enough effect; inconclusive = small, poorly fitted or top-dose-only effect, or another doubt; inactive = no such curve, though single readings can be large; an effect the other way counts as inactive or inconclusive. Unless noted, % is scaled to controls: 0 for no effect and ±100 for the full control effect.

SMILES	HT1080 IDH1KD tx	TDP1 cell noCPT	DT40 TDP1 CPT	IL-1B inflam inh	HT1080NT lethal
Cc1ccc(-c2nn(C)c(=O)c3ccccc23)cc1S(=O)(=O)N1CCCC1	-10%	?	15µM*	21	-2%
COc1ccccc1/C=C1\CCCC2=C1Nc1nnnn1C2c1ccccc1OC (configuration not stated)	?	12µM*	12µM*	-101*	-16%
O=C(CSc1nnc(-c2cccnc2)n1-c1ccccc1)Nc1ccccn1	2%	16µM*	?	23	0%
O=C(N/N=C/c1ccc(O)c(O)c1)c1ccc(CSc2cccc3cccnc23)cc1	-20%	8.2µM*	?	2	-21%
Cn1c(C(=O)NC2CCCCCC2)cc2c(=O)n(C)c3ccccc3c21	8%	16µM*	15µM*	-8	?
COc1ccc(-c2nc3ccc(N4CCCC4)cc3c(=O)[nH]2)cc1OC	-14%	21µM*	13µM*	-19	-1%
CC1CCN(C(=O)C2CCN(S(=O)(=O)c3cccc4nsnc34)CC2)CC1	6%	-20%	-13%	-9	16%
CNNC(=S)NC1CC2CC1C1C=CCC21 (configuration not stated)	7%	-7%	-15%	0	15%
CC(c1ccccc1)N(CCC(c1ccccc1)C1CCOC(C)(C)C1)C(=O)c1ccco1 (configuration not stated)	-2%	18µM*	?	0	7%
C/C(=N\NC(=O)c1ccc([N+](=O)[O-])c(C)c1)c1ccccc1Cl	-15%	21µM*	?	-70*	-10%
O=C(NCCCN1CCC(Cc2ccccc2)CC1)C1CCN(S(=O)(=O)N2CCC3(CC2)OCCO3)CC1	-1%	-3%	1%	-6	0%
COC(=O)c1ccc2c(=O)n(CCN3CCOCC3)c(SCC(=O)NCc3ccccc3)nc2c1	11%	-29%	3%	-1	5%
Cc1ccc(Nc2nc(N)nc(CN3CCN(c4ccccc4)CC3)n2)cc1Cl	?	18µM*	?	?	-30%
CCN1C[C@@H]2[C@@H]3C(=O)N(C)C(=O)[C@@H]3[C@](C)(C1=O)N2C(=O)c1ccc(C(F)(F)F)cc1	9%	-8%	-16%	-1	5%
CCOC(=O)C1=C[C@@H](C(C)(C)C)N(S(=O)(=O)c2ccc(C)cc2)[C@H]1c1ccc(Cl)c(Cl)c1	15µM*	23µM*	16µM*	25	15µM*
CNC(=O)c1ccc(Nc2nc(-c3ccccc3)nc3ccccc23)cc1	18µM*	13µM*	16µM*	-90*	18µM*
COc1cc(C2c3cc4c(cc3OC(N3CCOCC3)C2C)OCO4)cc(OC)c1OC(C)=O (configuration not stated)	?	26µM*	?	21	?
O=C(N/N=C/c1cc2ccccc2nc1Cl)/C(=C/c1cccs1)NC(=O)c1ccccc1	-9%	?	23µM*	19	-13%
COc1ccc(CCNC(=O)CCc2cn(Cc3ccc(F)cc3)c3ccccc23)cc1OC	.	16µM*	?	.	.
Cc1ncc(CO)c2c1Oc1nc(-c3ccccc3)nc(SCC(=O)Nc3cccc(O)c3)c1C2	7%	26µM*	?	7	-19%
Cc1ccc2nc(-c3ccc(NC(=O)C4CCCO4)cc3)[nH]c2c1 (configuration not stated)	6%	?	?	-7	-16%
COc1cccc(-c2cncnc2N(C)Cc2ccco2)c1	.	-17%	-11%	.	.
COc1ccc(CNC(=O)CN2CCC(NC(=O)c3cccc(OC)c3)CC2)cc1	-8%	-21%	-1%	5	1%
COc1ccc(OCCCC(=O)Nc2cccc([N+](=O)[O-])c2C)cc1	5%	-19%	-21%	1	0%
Oc1ccc(C[C@H]2CNC(=S)N2CC2CCCN2C[C@H](Cc2ccc(O)cc2)N2C[C@H](Cc3ccc(O)cc3)N(CC3CCCCCC3)C2=S)cc1 (some centres not stated)	?	18µM*	23µM*	?	?
SMILES	HT1080 IDH1KD tx	TDP1 cell noCPT	DT40 TDP1 CPT	IL-1B inflam inh	HT1080NT lethal
CCC(NC(=O)c1ccc([N+](=O)[O-])cc1[N+](=O)[O-])c1ccccc1 (configuration not stated)	-7%	?	-29%	24	-13%
CCCCc1cc(=O)oc2c(C)c(OCC(=O)NCC3CCC(C(=O)O)CC3)ccc12 (configuration not stated)	-4%	-1%	-20%	10	0%
O=S1(=O)N=C2CCCCCN2C(c2ccccc2)N1 (configuration not stated)	8%	-2%	-6%	20	21%
O=C(COC(=O)C12CC3CC(CC(Br)(C3)C1)C2)NCc1ccco1	.	-25%	-6%	.	.
COCCOc1ccc(C(F)(F)F)cc1NC(=O)CN1C(=O)NC2(CCc3ccccc32)C1=O (configuration not stated)	2%	?	-1%	-20	-7%
Cc1csc(SC(C)c2nc3scc(-c4ccccc4)c3c(=O)[nH]2)n1 (configuration not stated)	-5%	21µM*	?	0	12%
Cc1cc(=O)n2nc(N3CCC(C(=O)Nc4ccc(Br)c(C)c4)CC3)sc2n1	.	-29%	15µM*	.	.
COc1ccccc1Cn1c(SCC(N)=O)nc2c(oc3ccccc32)c1=O	-1%	0%	?	-25	1%
CC(C)(C)c1ccc(-c2nc(C#N)c(NCCCn3ccnc3)o2)cc1	23µM*	?	?	-95*	21µM*
CCCn1c(CN2CCN(C(=O)OCC)CC2)nc2cc(NC(=O)CC)ccc21	5.8µM*	4.6µM*	3.3µM*	45	7.3µM*
COc1ccc(N(CC(=O)Nc2cccc(C)c2)S(=O)(=O)c2c(C)n[nH]c2C)cc1	6%	-6%	-2%	-9	2%
CN(C)Cc1ccccc1-c1cc(NC2CC2)ncn1	.	2%	-8%	.	.
COc1cc(NC(=O)CNC(c2ccccc2)c2ccccc2)cc(OC)c1OC	-4%	21µM*	26µM*	-5	-3%
